From PubChem
Pf growth 48h: P. falciparum growth inhibition at 48 hours (one generation). P. falciparum luciferase growth in erythrocytes, 48 h. Potency, µM (titrated, usually from 28.7 µM), actives largely listed as inhibitors. 5.9% of 310,000 active
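Here the parasites carry a stable luciferase gene and grow inside erythrocytes in Albumax-based RPMI medium with compound for one erythrocytic cycle. Activity is scored as loss of luminescent signal.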
HCV inh: inhibitors of hepatitis C virus infection; Huh7.5.1 HCVcc-Cre infection, luciferase reporter, 44 h; Potency, µM (titrated, usually from 41.8 µM), usual class: inhibitors; 3.4% of 340,000 active; AID 651820
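Reporter virus HCVcc-Cre (~0.5 moi) infects cells exposed to compound; seeding density 1,000 cells/well with 4 h settling beforehand. Luminescence, 15 sec read, taken 44 h post-infection following a 15 min RT substrate incubation.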
SARS PLpro yeast: blocks SARS-CoV papain-like protease in a yeast assay. S. cerevisiae expressing SARS-CoV PLpro, growth rescue. Potency, µM (top dose mostly 32.9 µM), hits mostly activators. 0.19% of 330,000 active; calls by dose curve; further: nearly all actives have a fitted effect of over 55% in size
Sm TGR block: S. mansoni TGR enzyme inhibition; 3% of 360,000 active; purified TGR, DTNB reduction, TNB absorbance 405 nm; AID 485364; Potency, µM (highest dose often 114 µM), most hits filed as inhibitors; Q962Y6; further: nearly all actives have a fitted effect of over 60% in size
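First, TGR (20 nM dispensed) and NADPH were mixed with compound. Second, a 15 min room-temperature incubation followed. Third, further NADPH and then DTNB were added to start the reaction. Finally, TNB absorbance was monitored kinetically.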
Pf growth 96h: inhibits malaria parasite growth, 96 h; P. falciparum luciferase reporter growth, 96 h; Potency, µM (titrated, usually from 28.7 µM), hits mostly inhibitors; 6.9% of 320,000 active
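Plates of compound plus infected erythrocytes (2% hematocrit, 0.05% parasitemia final) incubate 96 hours, 37 C, 5% CO2. Detection reagent added; reduced luminescence from the parasites' luciferase reporter flags inhibition.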
HCMV inh: blocks human cytomegalovirus replication; HFF cells, HCMV-luciferase reporter, 72 h; hits give low values; activity change, negative = inhibition, % at 57.5 µM; 4.5% of 410,000 active; in the data active means activity change below about -60%; inconclusive means no clear call, values can overlap the other calls; inactive means above about -39%
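Steps: HFFs plated, 16 h 37C; compounds added; HCMV-luciferase added to MOI 1 PFU/cell; 72 h 37C; OneGlo reagent, 5 min room temperature; luminescence read, normalized to controls.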
Each line names hits and unclear results; the compound was inactive in the other large screens. Hits are enriched below; roughly 15% of the tested compounds scored in any of these assays. Unless noted, the call rests on the fitted dose curve; in most records, active means well fitted curve in the direction sought with a large enough effect; inconclusive means small, poorly fitted or top-dose-only effect, or another doubt; inactive means no such curve, though single readings can be large; an effect the other way counts as inactive or inconclusive.

Cc1ccccc1N1CCN(Cc2ccc([N+](=O)[O-])o2)CC1	Sm TGR block 35µM, Pf growth 96h inconclusive
C=CC[n+]1c(-c2ccc(OC)cc2)csc1NNC(=O)Nc1ccccc1	HCV inh 11µM, Pf growth 96h inconclusive, HCMV inh inconclusive (no result: Pf growth 48h)
C#CCOCCOCCOCCNc1nc(N2CCN(C(=O)C(Cc3cc4ccccc4[nH]3)n3cc(C(N)Cc4ccc(O)cc4)nn3)CC2)nc(N2CCN(C(=O)C(Cc3cc4ccccc4[nH]3)n3cc(C(N)Cc4ccc(O)cc4)nn3)CC2)n1 (centres undefined)	Pf growth 48h 2.3µM, Pf growth 96h inconclusive (no result: HCMV inh)
COc1ccc(-n2c(C)cc(C(=O)COC(=O)c3cc(NC(=O)c4cccs4)c(OC)c(OC)c3)c2C)cc1	Pf growth 48h 1.85µM, Pf growth 96h inconclusive, HCMV inh inconclusive
COc1ccc(C(=O)NNC(=O)CSc2nc(C(C)C)nc3ccccc23)cc1	Pf growth 96h inconclusive, HCMV inh -65
COc1ccc(S(=O)(=O)Nc2cc(C)nn2-c2ccccc2)cc1	none (no result: Pf growth 48h)
CN1C(=O)NC(=O)/C(=C\C=C\c2ccccc2[N+](=O)[O-])C1=O	HCV inh inconclusive, Sm TGR block inconclusive, HCMV inh -99
CCN(CC)C(=O)c1ccccc1NC(=O)c1cccc(S(=O)(=O)N2CCC(C)CC2)c1	none (no result: Pf growth 48h, HCV inh, SARS PLpro yeast, Pf growth 96h)
Cc1cc(C)c(NC(=O)CS(=O)CC(=O)NC2CCCc3ccccc32)c(C)c1 (centres undefined)	HCV inh inconclusive, Pf growth 96h 10.4µM
COc1ccc(N2CC(C)Cn3c2nc2c3c(=O)n(Cc3ccccc3)c(=O)n2C)c(OC)c1 (centres undefined)	Pf growth 48h inconclusive, HCV inh inconclusive, Pf growth 96h 8.28µM
CC1(C)CC(=O)C(=C2SCCCS2)C(=O)C1	none
COC(=O)CSc1nc(C(C)C)nc2ccccc12	none
CCc1ccc(NC(=O)C(=O)c2ccccc2NC(C)=O)cc1	none
COCC1CCCCN1C(=O)C1CCN(c2nc(-c3ccccc3)nc3c2CCC3)CC1 (centres undefined)	Pf growth 48h 9.3µM, HCV inh inconclusive, HCMV inh inconclusive
CCn1c(=O)c2cc(C(=O)NC3CCC(C)CC3)sc2c2ccccc21 (centres undefined)	HCMV inh -66.7 (no result: Pf growth 48h, HCV inh, SARS PLpro yeast, Pf growth 96h)
O=C1NC[C@@H](CCCCN2C[C@H](Cc3ccc(O)cc3)N(CCc3ccccc3)C(=O)C2=O)N(CC2CCCCC2)C1=O	none (no result: Pf growth 48h, HCV inh, SARS PLpro yeast, Sm TGR block, Pf growth 96h)
Cc1[nH]c2ccccc2c1C(=O)CN1CCN(C2CCCCC2)CC1	Pf growth 48h inconclusive, HCV inh inconclusive, Sm TGR block 39.8µM (no result: HCMV inh)
Cc1cccc2c(N)c3c(nc12)CCCC3 (tested in a mixture with another compound)	Pf growth 48h 4.7µM, HCV inh inconclusive, Pf growth 96h inconclusive (no result: Sm TGR block)
Cc1ccc2sc(-c3ccc(NC(=O)c4cc(-n5cnnc5)ccc4Cl)cc3)nc2c1	HCV inh 0.89µM, Pf growth 96h inconclusive, HCMV inh inconclusive
Cc1[nH]c2ccccc2c1C(c1ccncc1)N1CCCCC1 (centres undefined)	Sm TGR block 1.8µM
C=C1CC2C3C=C(C)C4=CC(=O)CCC4(C)C3CCC2(C)[C@@]1(OC(C)=O)C(C)=O (some centres undefined)	Pf growth 48h inconclusive, Pf growth 96h 11µM (no result: HCV inh, SARS PLpro yeast, Sm TGR block, HCMV inh)
COc1cc(OC)c(CN2CCCCCCC2)cc1Br	Pf growth 96h 13.1µM (no result: Pf growth 48h)
O=C(NCc1ccccc1Br)c1ccc(-n2cnc3cccnc32)cc1	none (no result: Pf growth 48h, HCV inh, SARS PLpro yeast, Pf growth 96h)
CN(C)c1ccc(NC(=O)CSc2nc(N)c(C(=O)Nc3ccc(N(C)C)cc3)s2)cc1	Pf growth 48h inconclusive, HCV inh 10µM, Pf growth 96h inconclusive, HCMV inh inconclusive
O=C(c1cccc(F)c1)N(Cc1nc2ccccc2c(=O)[nH]1)C1CCCC1	Pf growth 48h 6.57µM, Pf growth 96h inconclusive
O=C(NCc1ccco1)c1nc2c(nnn2Cc2cccc(Cl)c2)c(=O)[nH]1	none
Cc1cccc(NC(=O)C(=O)NCCc2sc(-c3ccccc3)nc2C)c1C	none (no result: Pf growth 48h, HCV inh, SARS PLpro yeast, Pf growth 96h)
Fc1ccc(CSc2nnc(-c3ccccn3)o2)cc1	none
CN1/C(=C\C(=O)c2ccco2)C(C)(C)c2ccccc21	Pf growth 48h 1.7µM, HCV inh 11µM, Sm TGR block 45µM, HCMV inh -71
COc1cccc(NC(=O)CN(C)C(=O)Cc2c(C)nc3ccccc3c2C)c1	Pf growth 48h inconclusive, HCV inh inconclusive, Pf growth 96h inconclusive
Cc1ccc(Nc2cnn(C34CC5CC(CC(CC(=O)O)(C5)C3)C4)c(=O)c2Cl)cc1C	Pf growth 96h inconclusive, HCMV inh inconclusive (no result: Pf growth 48h)
CCOC(=O)c1cnc[nH]c1=O	none (no result: Pf growth 48h, SARS PLpro yeast, Sm TGR block, Pf growth 96h)
CCc1cccc(NC(=O)CNC(=O)N2CC(=O)Nc3ccccc32)c1	none
COCCC(=O)N1CCC(Oc2ccc(C(=O)N3CCCCC3CCO)cc2)CC1 (centres undefined)	Pf growth 96h 4.7µM
Cc1cc(OC(C)C(=O)NCC2CCC(C(=O)O)CC2)c2c(C)c(Cc3ccccc3)c(=O)oc2c1 (centres undefined)	Pf growth 48h inconclusive, HCV inh inconclusive, Sm TGR block inconclusive, Pf growth 96h 10µM
CC(C)CC1NC(=O)c2cc(Cl)ccc2-n2c1nc1ccc(F)cc1c2=O (centres undefined)	none (no result: Pf growth 48h, Sm TGR block, Pf growth 96h)
CC1CCC2(CC1)OCC1(CCC3(COC4(CCC(C)CC4)OC3)C1=O)CO2 (centres undefined)	none (no result: Sm TGR block)
Cc1sc2ncnc(N3CCN(CCOc4ccc(Cl)cc4)CC3)c2c1C	HCV inh 10µM, HCMV inh -93 (no result: Pf growth 48h)
CC1Cc2cc(/C(O)=C3/C(=O)C(=O)N(CCCn4ccnc4)C3c3ccncc3)ccc2O1 (centres undefined)	none
CC(=O)c1csc(CS(=O)(=O)c2ccccn2)n1	none
COc1ccccc1NC(=O)c1cn(C)c(=O)c2cc(OC)c(OC)cc12	Pf growth 96h 8.3µM
O=C1NCCCC1C(=O)Nc1ccccc1C(F)(F)F (centres undefined)	none
CCC(=O)N1c2ccccc2CC1C(=O)NCc1cccc(OC)c1OC (centres undefined)	none (no result: Pf growth 48h, HCV inh, SARS PLpro yeast, Pf growth 96h)
COc1ccc(S(=O)(=O)N2CCCCCC2)cc1C(=O)N(C)Cc1ccc(C)cc1	Pf growth 48h inconclusive, HCV inh inconclusive, Pf growth 96h inconclusive
Cc1nc(-c2ccc(Cl)cc2)sc1C1(C)CC(c2cccc(F)c2)=NO1 (centres undefined)	HCMV inh inconclusive
CC(/C=C/c1ccccc1)=N\Nc1nc(C)cc(C)n1	Pf growth 48h inconclusive, SARS PLpro yeast inconclusive, Pf growth 96h 10.4µM
O=C(CN1CCOc2ccccc21)NCc1ccco1	Sm TGR block 50.1µM, Pf growth 96h inconclusive (no result: Pf growth 48h)
Cc1ccc2c(C)c(C(=O)N3CCCC(C(N)=O)C3)oc2c1C (centres undefined)	Pf growth 96h inconclusive, HCMV inh -99
Cc1ccc(OCC(=O)Oc2c(C)cccc2C)cc1	Pf growth 96h 0.33µM
Cc1cc(NC(=NC2CC2)c2ccccc2F)n(-c2ccccc2)n1	Pf growth 48h inconclusive
